From PubChem BioAssay AID1259349 (Broad Institute, 2017) come the findings set out here.

Hit rate of the full screen: of about 17,000 compounds, about 1,100 (6.5%) were called active.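 Rule for the calls: active = z-score of -3 or lower, meaning strong loss of probe binding signal; inactive = the rest.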 The entries come from a sample that favours actives as a whole.

For this test, the target named is Insulin-degrading enzyme (Homo sapiens) (UniProt P14735). The test can be described thus: displacers of FL-6b probe from IDE – biochemical, fluorescence anisotropy, probe displacement, primary screen (AID 1259349).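 Note: His-tagged human IDE residues 42-1019 made in E. coli with 30 nM FL-6b probe.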 Conditions: purified IDE, FL-6b probe fluorescence polarization; at 20 µM; active compounds read low.
Sequence of Insulin-degrading enzyme (Homo sapiens) (P14735 42-1019 limits assumed): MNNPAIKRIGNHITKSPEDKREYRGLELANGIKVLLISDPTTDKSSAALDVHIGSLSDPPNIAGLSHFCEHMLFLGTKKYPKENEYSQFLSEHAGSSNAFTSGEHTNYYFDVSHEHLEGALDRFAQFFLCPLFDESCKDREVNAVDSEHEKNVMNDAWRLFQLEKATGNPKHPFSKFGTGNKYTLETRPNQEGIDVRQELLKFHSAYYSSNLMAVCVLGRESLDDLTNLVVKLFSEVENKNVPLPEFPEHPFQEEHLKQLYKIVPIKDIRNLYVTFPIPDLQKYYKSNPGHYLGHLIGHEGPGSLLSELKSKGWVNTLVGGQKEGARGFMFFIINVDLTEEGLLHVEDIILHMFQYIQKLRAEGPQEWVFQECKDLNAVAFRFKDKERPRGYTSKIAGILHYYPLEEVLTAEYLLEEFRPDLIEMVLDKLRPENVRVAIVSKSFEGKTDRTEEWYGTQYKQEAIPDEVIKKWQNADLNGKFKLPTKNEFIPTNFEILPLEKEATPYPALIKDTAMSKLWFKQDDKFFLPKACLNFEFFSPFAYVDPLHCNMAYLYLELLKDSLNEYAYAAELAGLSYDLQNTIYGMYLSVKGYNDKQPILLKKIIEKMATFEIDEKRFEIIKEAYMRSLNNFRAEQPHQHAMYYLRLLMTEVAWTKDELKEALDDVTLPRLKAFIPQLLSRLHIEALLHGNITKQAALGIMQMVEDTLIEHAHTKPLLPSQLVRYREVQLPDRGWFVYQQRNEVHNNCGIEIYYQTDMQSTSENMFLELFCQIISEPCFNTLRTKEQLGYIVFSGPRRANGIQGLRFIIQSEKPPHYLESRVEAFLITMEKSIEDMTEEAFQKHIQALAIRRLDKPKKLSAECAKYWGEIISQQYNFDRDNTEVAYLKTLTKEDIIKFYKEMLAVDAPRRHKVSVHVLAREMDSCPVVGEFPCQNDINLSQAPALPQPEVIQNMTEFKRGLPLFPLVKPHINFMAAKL
For the compound `O=C(c1ccccn1)N1CC2(C1)[C@@H](c1ccccc1)[C@@H](CO)N2C(=O)C1CCCCC1`, the z-score was -4.56 (active). As for `N#Cc1ccc(-c2ccc([C@H]3[C@H](CO)N4C(=O)CN(C(=O)Cc5ccccc5)C[C@@H]34)cc2)cc1`, the z-score is 1.44 (inactive). In the case of `Cc1ccccc1S(=O)(=O)N1C[C@H](O)COC[C@H]2O[C@H](CC(=O)N3CCCCC3)CC[C@@H]21`, the z-score is -0.576 (inactive). For `O=C(Cc1ccccn1)N1CC(=O)N2[C@H](CO)[C@H](c3ccc(C#CCC4CCCC4)cc3)[C@@H]2C1`, the z-score was 0.616 (inactive).

For `Cn1cnc(S(=O)(=O)N2CCCCN3[C@@H](CO)[C@@H](c4ccc(C#CC5CCCC5)cc4)[C@@H]3C2)c1`, the z-score was 1.81 (inactive).

As to `N#C[C@H]1[C@@H](c2ccc(-c3ccccc3F)cc2)[C@H](CO)N1C(=O)c1ccccn1`, the z-score is -3.67 (active).

For `O=C(c1cccc(F)c1)N1CCCCN2[C@H](CO)[C@H](c3ccc(C#CC4(O)CCCC4)cc3)[C@H]2C1`, the z-score was 0.958 (inactive). For the compound `COc1cccc(S(=O)(=O)N2CCCCN3[C@H](C2)[C@@H](c2ccc(C4=CCCCC4)cc2)[C@@H]3CO)c1`, the z-score was 2.68 (inactive). Regarding `OC[C@@H]1[C@H](c2ccc(C3=CCCC3)cc2)[C@H]2CN(Cc3ccncc3)CCCCN12`, the z-score is 1.19 (inactive). `COc1ccc(CN(C)C[C@@H]2Oc3ccc(NC(=O)Nc4ccc5c(c4)OCO5)cc3CC(=O)N([C@H](C)CO)C[C@H]2C)cc1`: the z-score is 1.72 (inactive). The same measure for `CC(=O)NC[C@H]1[C@H](c2ccccc2)[C@@H](CO)N1C(=O)Cc1cccnc1`: 5.37 (inactive); for `COc1ccc2c3c([nH]c2c1)[C@H](CO)N(Cc1nccs1)CC31CCN(Cc2cccnc2)CC1`: -0.878 (inactive); for `CNC[C@H]1OCCCC[C@@H](C)Oc2ccc(NS(=O)(=O)c3ccc(F)cc3)cc2C(=O)N([C@H](C)CO)C[C@H]1C`: 0.482 (inactive). Regarding `COc1ccc(CN2CCCCN3[C@H](C2)[C@H](c2ccc(-c4ccc(OC)cc4)cc2)[C@@H]3CO)cc1`, the z-score was 3.61 (inactive).

Consider `O=C(C1CC1)N1CCCCN2[C@H](CO)[C@H](c3ccc(-c4cccc(F)c4)cc3)[C@H]2C1`, for which the z-score was -6.38 (active). Regarding `CS(=O)(=O)Nc1ccc2c(c1)[C@@H]1C[C@H](CC(=O)NCc3cc(F)ccc3F)O[C@@H](CO)[C@@H]1O2`, the z-score was -0.994 (inactive). In the case of `COc1ccccc1NC(=O)N1CCCCN2[C@@H](CO)[C@@H](c3ccc(C#Cc4ccccc4)cc3)[C@@H]2C1` it was -2.86 (inactive); in that of `COCC#Cc1ccc([C@@H]2[C@@H](CO)N3CCCCN(C(=O)COC)C[C@@H]23)cc1`, 1.49 (inactive); in that of `O=C(CN1CCOCC1)N1CCCCN2[C@@H](CO)[C@H](c3ccc(/C=C/c4ccccc4)cc3)[C@@H]2C1`, -4.3 (active). In the case of `O=C(Nc1ccc(F)cc1)N1CCCCN2[C@H](CO)[C@H](c3ccc(C#Cc4ccccc4)cc3)[C@H]2C1` it was -0.00774 (inactive); in that of `COCC(=O)N1CCCCN2[C@H](C1)[C@@H](c1ccc(-c3ccccc3)cc1)[C@@H]2CO`, 1.64 (inactive); in that of `CCS(=O)(=O)Nc1ccc2c(c1)C(=O)N(C)[C@H]1CC[C@H](CC(=O)N[C@@H]3CCN(Cc4ccccc4)C3)O[C@H]1CO2`, -0.74 (inactive).

On to `CN1C(=O)c2cc(NC(=O)Nc3ccccc3Cl)ccc2OC[C@H]2O[C@H](CC(=O)NCCCN3CCOCC3)CC[C@H]21`, for which the z-score was -1.04 (inactive). As for `COc1ccc(S(=O)(=O)N2CCCCN3[C@@H](CO)[C@@H](c4ccc(C#CCC(C)C)cc4)[C@@H]3C2)cc1`, the z-score was 4 (inactive).

Consider `O=C(c1ccncc1)N1CC(=O)N2[C@H](CO)[C@H](c3ccc(-c4ccccc4F)cc3)[C@@H]2C1`, for which the z-score was 0.944 (inactive). Take `O=C(CN1CCOCC1)N1CCCCN2[C@H](CO)[C@H](c3ccc(-c4ccccc4)cc3)[C@@H]2C1`: the z-score is -0.341 (inactive). On to `O=C(CN1CCOCC1)N1C[C@@H]2N[C@H](C1)C2c1ccc(-c2ccncc2)cc1` (stereo not given in full), for which the z-score was 0.193 (inactive).

On to `O=C(Cc1cccnc1)N1CC(=O)N2[C@H](CO)[C@@H](c3ccc(/C=C/c4ccccc4)cc3)[C@H]2C1`, for which the z-score was -1.1 (inactive). For `CO[C@@H]1CN(C)C(=O)c2ccc(NS(=O)(=O)c3c(C)noc3C)cc2OC[C@H](C)NC[C@@H]1C`, the z-score was 1.77 (inactive). On to `C[C@@H]1CN([C@H](C)CO)C(=O)CCCn2cc(nn2)CO[C@@H]1CN(C)C(=O)Nc1ccc2c(c1)OCO2`, for which the z-score is -0.664 (inactive).

As to `COc1ccc2c3c([nH]c2c1)[C@@H](CO)N(Cc1ccncc1)CC31CN(C(=O)CN(C)C)C1`, the z-score was -0.567 (inactive). In the case of `OC[C@@H]1[C@H](c2ccc(C#Cc3ccccc3)cc2)[C@@H]2CN(Cc3cncnc3)CCCCN12` it was -3.14 (active); in that of `CC(C)NC(=O)N1CCCCN2[C@H](CO)[C@@H](c3ccc(Br)cc3)[C@H]2C1`, 2.67 (inactive).

Turning to `COc1ccc2c3c([nH]c2c1)[C@@H](CO)N(C(=O)C1CC1)CC31CCN(C(=O)c2ccncc2)CC1`, the z-score is 1.3 (inactive).

In the case of `CCC(=O)N1CCCCN2[C@H](C1)[C@@H](c1ccc(/C=C/c3ccccc3)cc1)[C@@H]2CO`, the z-score was -7.21 (active).

As for `N#C[C@@H]1[C@@H](c2ccc(-c3ccccc3F)cc2)[C@@H](CO)N1C(=O)C1CC1`, the z-score is -5.9 (active).

For the compound `COc1ccccc1NC(=O)N1CC(=O)N2[C@H](C1)[C@H](c1ccc(C#Cc3ccccc3)cc1)[C@@H]2CO`, the z-score was -3.53 (active). With `COc1ccccc1C#Cc1ccc([C@@H]2[C@@H](CO)N3CCCCN(S(C)(=O)=O)C[C@@H]23)cc1`, the z-score was -10.2 (active). The same measure for `N#Cc1cccc(-c2ccc(C3[C@H]4CNC[C@@H]3N4Cc3cncnc3)cc2)c1` (stereo not given in full): 1.3 (inactive).

Take `COc1ccc(NC(=O)N2CC(=O)N3[C@H](CO)[C@@H](c4ccc(C#CCC5CCCC5)cc4)[C@H]3C2)cc1`: the z-score was 2.81 (inactive).

As to `COc1ccc2c3c([nH]c2c1)[C@H](CO)N(Cc1ccccc1Cl)CC31CN(C(=O)C2CC2)C1`, the z-score is -4.06 (active). Consider `COc1cccc(C(=O)Nc2ccc3c(c2)C(=O)N(C)[C@H]2CC[C@H](CC(=O)N[C@@H](C)c4ccccc4)O[C@H]2CO3)c1`, for which the z-score is -1.12 (inactive).

For `COc1ccc2c3c([nH]c2c1)[C@@H](CO)N(Cc1cc(F)ccc1F)CC31CN(C(=O)C2CCC2)C1`, the z-score is -1.31 (inactive). As for `CCCNC(=O)N1CC(=O)N2[C@@H](CO)[C@H](c3ccc(-c4ccc(C)cc4)cc3)[C@@H]2C1`, the z-score was -1.44 (inactive). Consider `CCCC#Cc1ccc([C@H]2[C@@H](CO)N3C(=O)CN(C(=O)c4ccncc4)C[C@H]23)cc1`, for which the z-score was 0.281 (inactive). For `CO[C@H]1CN(C)C(=O)c2cc(NC(=O)C3CC3)ccc2OC[C@@H](C)N(Cc2cc(F)ccc2F)C[C@H]1C`, the z-score is -1.43 (inactive). Consider `OC[C@@H]1[C@H](c2ccc(Br)cc2)[C@@H]2CN(Cc3ccccn3)CCCCN12`, for which the z-score was 0.871 (inactive). For `COCCN(C[C@H]1[C@H](c2ccccc2)[C@@H](CO)N1C(C)=O)C(=O)c1cccnc1`, the z-score is -0.97 (inactive). Take `N#C[C@@H]1[C@@H](c2ccc(C3=CCCCC3)cc2)[C@@H](CO)N1C(=O)c1cccc(F)c1`: the z-score was 2.45 (inactive).

As for `Cc1noc(C)c1S(=O)(=O)N(C)C[C@H]1Oc2ccc(N(C)C)cc2C(=O)N([C@H](C)CO)C[C@@H]1C`, the z-score is -1.17 (inactive). `Cc1ccc(-c2ccc([C@H]3[C@H](CO)N4C(=O)CN(S(=O)(=O)c5cccc(F)c5)C[C@@H]34)cc2)cc1`: the z-score is 1.91 (inactive).

Turning to `CCCC#Cc1ccc([C@H]2[C@@H](CO)N(C(=O)C3CC3)[C@H]2C#N)cc1`, the z-score is 0.0113 (inactive).

Consider `Cc1ccccc1-c1ccc([C@H]2[C@@H](CO)N3C(=O)CN(C(=O)c4ccncc4)C[C@H]23)cc1`, for which the z-score was -10 (active). As for `COc1cccc(S(=O)(=O)Nc2ccc3c(c2)[C@@H]2C[C@H](CC(=O)NC4CCCCC4)O[C@H](CO)[C@@H]2O3)c1`, the z-score was 0.0301 (inactive). `CCCC#Cc1ccc([C@H]2[C@H](CO)N3CCCCN(C(=O)c4ccc5c(c4)OCO5)C[C@@H]23)cc1`: the z-score is 1.25 (inactive).

For the compound `OC[C@H]1[C@H](c2ccc(-c3cccnc3)cc2)[C@H]2CN(Cc3ccccn3)CCCCN21`, the z-score is -3.14 (active). Regarding `O=C(c1cnccn1)N1CC(=O)N2[C@H](C1)[C@@H](c1ccc(C3=CCCCC3)cc1)[C@@H]2CO`, the z-score is 0.336 (inactive). With `CCNC(=O)c1cc2c(c(-c3cccc(-c4cncnc4)c3)n1)[C@H](CCO)N(C(C)=O)C2`, the z-score was -0.344 (inactive).

For the compound `CN(C)C(=O)c1cccc(-c2ccc([C@H]3[C@H](CO)N4C(=O)CN(C(=O)Cc5ccccc5)C[C@@H]34)cc2)c1`, the z-score is 3.83 (inactive). As to `O=S(=O)(c1ccccc1)N1C[C@@H]2[C@H](c3ccccc31)[C@H](CO)N2Cc1ccccn1`, the z-score was 2.16 (inactive). The same measure for `Cc1ccccc1-c1ccc([C@H]2[C@@H](CO)N3C(=O)CN(C(=O)c4ccncc4)C[C@@H]23)cc1`: -3.52 (active); for `C[C@@H]1CN([C@H](C)CO)C(=O)c2cc(NC(=O)Cc3ccccc3)ccc2O[C@@H](C)CCCCO[C@@H]1CN(C)Cc1ccncc1`: -1.57 (inactive); for `C[C@@H]1CN([C@H](C)CO)C(=O)c2cc(NC(=O)NC3CCCCC3)ccc2O[C@@H]1CN(C)S(C)(=O)=O`: 0.86 (inactive).

As for `COc1cccc(-c2ccc([C@H]3[C@H]4CN(C(=O)NC(C)C)CC(=O)N4[C@H]3CO)cc2)c1`, the z-score was -10.1 (active).

Consider `O=C(CC1CC1)N1CC(=O)N2[C@H](CO)[C@H](c3ccc(C#Cc4ccc(F)cc4)cc3)[C@@H]2C1`, for which the z-score is 3.38 (inactive). For `CCCN1C[C@@H](C)[C@@H](OC)CN(C)C(=O)c2cc(NC(=O)C3CCC3)ccc2OC[C@H]1C`, the z-score is -0.201 (inactive).

Turning to `CCCNC(=O)C[C@@H]1CC[C@H]2[C@@H](COC[C@H](O)CN2C(=O)Nc2ccc(Cl)c(Cl)c2)O1`, the z-score was -0.531 (inactive). On to `COc1ccc(C#Cc2ccc([C@H]3[C@@H](CO)N4CCCCN(C(=O)Nc5ccccc5)C[C@H]34)cc2)cc1`, for which the z-score was 4.38 (inactive). With `C[C@@H]1CN([C@H](C)CO)C(=O)Cc2cc(N(C)C)ccc2O[C@H]1CN(C)C(=O)NC1CCCCC1`, the z-score is -0.478 (inactive). As for `CC(C)NC(=O)N1[C@H](C#N)[C@@H](c2ccc(-c3ccc(F)cc3)cc2)[C@H]1CO`, the z-score was 2.54 (inactive). For the compound `COc1cccc(C(=O)Nc2ccc3c(c2)C(=O)N(C)[C@H]2CC[C@@H](CC(=O)N[C@H](C)c4ccccc4)O[C@H]2CO3)c1`, the z-score is -4.24 (active). Turning to `Cc1noc(C)c1S(=O)(=O)Nc1ccc2c(c1)C(=O)N([C@@H](C)CO)C[C@@H](C)[C@H](CN(C)C(=O)Nc1cccc3ccccc13)OCCCC[C@H](C)O2`, the z-score was 0.278 (inactive). As for `COc1ccc(-c2ccc([C@@H]3[C@@H](CO)N4CCCCN(C(=O)NC(C)C)C[C@H]34)cc2)cc1`, the z-score is -4.12 (active).

Consider `CCC(=O)N1CCCCN2[C@H](C1)[C@@H](c1ccc(-c3ccc(F)cc3)cc1)[C@@H]2CO`, for which the z-score was 1.91 (inactive). As for `COc1ccccc1C#Cc1ccc([C@@H]2[C@H](CO)N3CCCCN(CCC(F)(F)F)C[C@@H]23)cc1`, the z-score was -8.07 (active). In the case of `N#C[C@@H]1[C@@H](c2ccc(/C=C/c3ccccc3)cc2)[C@@H](CO)N1C(=O)C1CC1`, the z-score is -0.906 (inactive).

For the compound `O=C(C[C@H]1CC[C@@H]2NC[C@H](O)COC[C@H]2O1)NCCN1CCCCC1`, the z-score is -0.195 (inactive). `N#C[C@@H]1[C@H](c2ccccc2-c2ccccc2F)[C@@H](CO)N1C(=O)c1ccccn1`: the z-score is -0.079 (inactive). With `COCCNC(=O)C[C@H]1CC[C@@H]2[C@H](COc3ccc(NC(=O)Nc4cccc(F)c4)cc3C(=O)N2C)O1`, the z-score was -0.769 (inactive).

For `O=C(c1cccnc1)N1CC(=O)N2[C@H](CO)[C@H](c3ccc(-c4cccnc4)cc3)[C@@H]2C1`, the z-score was 1.98 (inactive). Take `O=C(c1ccncc1)N1CCCCN2[C@H](CO)[C@@H](c3ccc(C#Cc4ccccn4)cc3)[C@H]2C1`: the z-score was -2.35 (inactive).

Consider `N#Cc1cccc(-c2ccc(C3[C@@H]4CNC[C@H]3N4)cc2)c1` (stereo not given in full), for which the z-score was -0.64 (inactive).
